# Compounds with a hit are over-represented: about 3.4% of the library has one in this group of screens.
# GPR151 ag – activators of human GPR151, primary screen, cell-based, PathHunter beta-arrestin, luminescence; AID 1508602, 2020; activation, % at 11.2 µM; PathHunter beta-arrestin GPR151 cells; 650,000 compounds, 1% hits; in the data active = activation above about 4.9%;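 also: 0% = median of compound wells and 100% = cells with positive control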
# MITF primary – MITF inhibitors, primary screen, biochemical, AlphaScreen, human; AlphaScreen MITF homodimerization, bead proximity signal; inhibition, % at 2.6 µM; 650,000 compounds, 0.91% hits; AID 1259374, 2018; in the data active = inhibition above about 50%;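 also: 0% = vehicle wells with protein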
# Target sequence (O75030 whole entry, looked up): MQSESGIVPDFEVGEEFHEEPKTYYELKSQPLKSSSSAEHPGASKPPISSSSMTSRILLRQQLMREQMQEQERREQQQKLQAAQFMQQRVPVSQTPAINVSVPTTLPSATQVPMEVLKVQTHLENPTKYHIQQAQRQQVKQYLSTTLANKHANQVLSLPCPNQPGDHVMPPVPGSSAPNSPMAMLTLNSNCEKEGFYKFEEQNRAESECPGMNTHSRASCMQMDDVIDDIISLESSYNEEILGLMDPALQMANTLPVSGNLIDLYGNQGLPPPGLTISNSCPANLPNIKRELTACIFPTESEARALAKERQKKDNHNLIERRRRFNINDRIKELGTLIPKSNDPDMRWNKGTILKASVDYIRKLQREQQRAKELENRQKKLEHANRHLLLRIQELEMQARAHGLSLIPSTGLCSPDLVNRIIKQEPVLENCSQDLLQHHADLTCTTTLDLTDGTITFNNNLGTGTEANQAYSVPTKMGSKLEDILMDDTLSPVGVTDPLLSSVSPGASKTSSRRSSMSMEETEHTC
# FBW7 activator – FBW7 E3 ligase activators, primary screen, biochemical, AlphaScreen, human; F-box/WD repeat-containing protein 7 (Homo sapiens), Q969H0; AlphaScreen FBW7–phospho-cyclin E peptide binding, activator screen; normalized activity (activation), % at 26.1 µM; 650,000 compounds, 0.13% hits; in the data active = normalized activity above about 1.9%;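 also: purified mutant Fbw7 with reduced substrate affinity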
# TEAD-YAP block – TEAD-YAP interaction inhibition, primary screen, TEAD-YAP interaction inhibitor project, luminescence, HEK-TIYL cells; 640,000 compounds, 1.4% hits; TEAD-Gal4/YAP UAS-luciferase luminescence; inhibition, % at 9.12 µM; in the data active = inhibition above about 32%;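 also: 0% = median of test compound wells and 100% = reference inhibitor wells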
# The depositor's hits bear a star.
SMILES,GPR151 ag,MITF primary,FBW7 activator,TEAD-YAP block
Cc1ccccc1S(=O)(=O)Cc1ccc(C(=O)N2CCCCC2)o1,0,8,0,-2
O=C(O)C1CSC2(CCCCC2)N1 (stereo unspecified),-2,12,1,-3
Nc1cccc(-c2nc(NCCN3CCOCC3)c3ncn(-c4ccsc4)c3n2)c1,0,5,0,53*
CCc1ccc(NS(=O)(=O)c2ccc3[nH]cc(C(=O)N4CCCCC4)c(=O)c3c2)cc1,0,-5,0,-1
O=C1/C(=C/C=C/c2ccco2)CCC/C1=C\C=C\c1ccco1,0,64*,0,-2
COc1ccc(NC(=O)C(=O)NCC2CCCN2S(=O)(=O)c2cccs2)cc1 (stereo unspecified),1,1,0,45*
COc1cc(Nc2nccn3c(-c4ccc5ccccc5c4)cnc23)cc(OC)c1OC,2,-9,0,54*
CC(=O)C1=C(c2ccc(C3CCCCC3)cc2)N(C(C)=O)n2c(C)nnc2S1,0,15,0,41*
CCOC(=O)c1sc(NC(=O)c2cc([N+](=O)[O-])ccc2Cl)nc1-c1ccccc1,-1,6,0,39*
COc1ccc(C2=NN(C(=O)CSc3nnc(CNC(=O)c4cccc(OC)c4)n3C)C(c3ccc(OC)cc3)C2)cc1 (stereo unspecified),0,10,0,11
CCCN1C(=O)C(C)(C)COc2cc(NC(=O)c3ccccc3Br)ccc21,-1,20,0,-3
CC(=O)Nc1ccc(Nc2nc(Nc3nccc4ccccc34)nc3c2ncn3C(C)C)cc1,1,5,0,45*
Nc1cc2c3c(c1)C(c1ccccc1)CCN3CCC2c1ccccc1 (stereo unspecified),0,-3,6.3*,24
O=C(Cc1cccc(Cl)c1)N1CCC(n2nnc3cccnc32)CC1,-1,10,0,3
CN1CCN(C(CC(=O)Nc2ccc(F)cc2)C(=O)O)CC1 (stereo unspecified),0,-4,0,1
CCOC(=O)c1ccc(NC(=O)c2cccc(S(=O)(=O)N(CC)CC)c2)cc1,1,5,0,43*
CC1=NN(c2ccccc2)C(=O)C1C(c1ccc([N+](=O)[O-])cc1)C(C#N)C#N (stereo unspecified),0,5,-1,0
O=C(N/N=C/c1ccc(O)c(I)c1)c1ccc2c(c1)OCCO2,1,-12,0,-15
O=C(NC(c1ccccc1)c1c(O)c(C(=O)O)cc2ccccc12)c1cccnc1 (stereo unspecified),0,-1,0,9
CCOC(=O)c1cn[nH]c1S(=O)(=O)N1CCN(c2ccc(F)cc2)CC1,0,4,-1,7
COc1ccc2cc3cc(C(=O)NC4CCN(Cc5ccccc5)CC4)oc3nc2c1,-1,-3,0,90*
CC(=O)c1ccc(N2CCN(C3CCC(=O)N(Cc4ccc(F)cc4)CC3)CC2)cc1 (stereo unspecified),2,-18,0,-13
COC(=O)c1ccc(NC(=O)c2cc([N+](=O)[O-])ccc2Br)cc1,0,-9,0,33*
Oc1ccc(-c2cnn3ccc(NCc4cccnc4)nc23)cc1,0,-5,0,35*
Cc1ccc(-c2cc(C(=O)N3CCOCC3)no2)cc1,-3,3,0,43*
SMILES,GPR151 ag,MITF primary,FBW7 activator,TEAD-YAP block
Cc1ccsc1C1C(C#N)=C(N)N(N(C)C)C2=C1C(=O)CC(c1ccccc1)C2 (stereo unspecified),-2,-5,0,14
C(=N\Nc1nnnn1-c1cccc2ccccc12)/c1ccncc1,1,-2,0,1
O=C(CN1C(=O)/C(=c2/sc3nc4ccccc4n3c2=O)c2ccccc21)Nc1ccc(F)cc1,2,4,0,5
COc1ccc(C(=O)NC(C)CCCC(C)C)c(OC)c1 (stereo unspecified),-1,5,0,5
O=C(O)c1n[nH]c2c1CCCCCC2,1,-7,0,-11
CN(C)c1ccc(-c2nc3ccccc3n2C)cc1,-8,28,0,93*
COc1ccc(S(=O)(=O)/N=C2/C=C(Nc3ccccc3OC)C(=O)c3ccccc32)cc1,-2,57*,0,-3
Cc1ccc(Cc2cnc(NC(=O)CCCOc3ccc(Cl)cc3)s2)cc1,0,11,0,7
COc1ccc(-c2cnn3c(N4CCC[C@H]4CO)ccnc23)cc1OC,0,-13,0,-23
Clc1ccc(Nc2nc(NCc3ccco3)c3ccccc3n2)cc1,1,-3,0,0
Cc1ccc2nc(-c3cccc(-c4nc5ccc(C)cc5o4)c3)oc2c1,0,-11,0,-46
CC(Sc1nnc(-c2ccc(C(C)(C)C)cc2)o1)C(=O)Nc1nccs1 (stereo unspecified),3,50,-1,52*
COC(=O)c1c(N)sc(C(=O)Nc2ccc(C)cc2C)c1C,-3,-18,0,76*
COc1ccc(C(=O)N/N=C(\C)CC(=O)Nc2cccnc2)cc1OC,-1,8,0,34*
Oc1ccc(O)c(/C=N\Nc2nnc3c(n2)[nH]c2ccccc23)c1,2,22,0,50*
COc1ccc(Cn2c(O)c(/C=C3\C=CC=N3)c(=O)[nH]c2=O)cc1,1,18,0,3
OCC1CCCN1c1nc(NC2CCN(Cc3ccccc3)CC2)c2ncn(C3CCCCC3)c2n1 (stereo unspecified),-1,2,0,-15
COc1ccc(-n2cc(C(=O)N3CCCC(C)C3)c3ccccc3c2=O)cc1 (stereo unspecified),-1,5,0,-4
N#C/C(=C/c1ccc(-c2ccc([N+](=O)[O-])cc2)o1)C(N)=O,0,12,2.4*,15
COc1ccc(O)c(CN2CCCCC2)c1,0,-4,0,-9
Cc1cccc(Cc2cnc(NC(=O)COc3ccccc3C)s2)c1,1,-2,0,54*
COC(=O)C1=C(C)NC2=C(C(=O)CCC2)C1c1ccc(OCc2ccc(Cl)cc2)c(OC)c1 (stereo unspecified),0,-2,0,5
O=C(Nc1ccc2c(c1)OCCO2)c1cc(Br)cc(Br)c1I,0,0,0,47*
CNC(=O)c1ccccc1Nc1cc(Nc2ccc3c(c2)OCO3)ncc1C(F)(F)F,0,-7,0,41*
CCN1C(=O)CC(C(=O)OC)C12CCN(C(=O)c1ccc(N3CCOCC3)cc1)CC2 (stereo unspecified),-1,-22,0,3
CCN(CC)S(=O)(=O)c1ccc(F)c(C(=O)Nc2cccc(C)c2)c1,0,2,0,-50
COC(=O)C1=CN(Cc2ccc(OC)cc2)C=C(C(=O)OC)C1c1ccccc1F,-2,1,1.9*,5
CC(C)COCc1ccc(O)c2ncccc12,0,59*,-2,22
CC(=O)Nc1ccc(Nc2nc(-c3ccc(N4CCOCC4)nc3)nc3c2ncn3-c2ccsc2)cc1,-2,4,0,43*
